GLS inh: qHTS for Inhibitors of Glutaminase (GLS). GLS enzymatic activity, qHTS titration. hit rate 0.21% among 410,000. Potency, µM (top dose mostly 45.5 µM), inactives show top-dose activity change, negative = inhibition, most hits filed as inhibitors; note: potency is the fitted concentration of half-maximal effect
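Read-out is an Amplex red fluorescence increase coupled through glutamate oxidase and HRP, measured before and after 30 min room-temperature incubation. hKGA is in 45 mM KH2PO4 (pH 8.2) with 0.02% Tween-20; glutamine added as 1mM solution.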
PI4K2A inh: qHTS for small molecular inhibitors of PI4K2A; Phosphatidylinositol 4-kinase type 2-alpha (Homo sapiens), Q9BTU6; purified PI4K2A, ADP-Glo luminescence, 1 h; stronger effect = lower value; activity change, negative = inhibition, % at 76.9 µM; hit rate 0.13% among 420,000; AID 1346378, 2018; in the data active = activity change below about -50%; inconclusive = mostly about -30% to -49%;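 note: -100% = wells without enzyme as full effect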
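PI4K2A activity was measured by ADP-Glo luminescence: enzyme (4 ug/mL stock) and phosphatidylinositol (1.2 mM stock) in Tris pH 7.5/MgCl2/EGTA/Triton X-100 buffer were reacted with ATP (300 microM stock) for one hour at ambient temperature.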
PLK1 PBD block: qHTS for Inhibitors of PLK1-PDB (polo-like kinase 1 - polo-box domain): Primary Screen. Serine/threonine-protein kinase PLK1 (Homo sapiens), P53350. Plk1 PBD binding of FITC phosphopeptide, fluorescence polarization. Potency, µM, for the others: max response, negative = inhibition, hits mostly inhibitors. hit rate 2.8% among 360,000. AID 720504, 2013; note: potency is the fitted concentration of half-maximal effect; series mostly up to about 57 µM; nearly all actives have a fitted effect of over 65% in size
VDR inhibitor: Inhibitors of the vitamin D receptor (VDR): qHTS. Vitamin D3 receptor (Homo sapiens), P11473. VDR-SRC2-3 peptide fluorescence polarization, 2 h. Potency, µM, for the others: max response, negative = inhibition, actives largely listed as inhibitors. hit rate 0.93% among 400,000; note: potency is the fitted concentration of half-maximal effect
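Two reagent solutions held at 4 deg C in the dark were dispensed, compounds pinned at 23 nl, and the mixture incubated 2 h at room temperature. Read-out: fluorescence polarization of VDR–SRC2-3 peptide binding.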
KAT2A inh: qHTS Assay for Inhibitors of GCN5L2; Potency, µM (series often up to 58.9 µM), without a hit: top-dose activity change, negative = inhibition, actives largely listed as inhibitors; GCN5L2 HAT assay, ThioGlo1 CoA-SH fluorescence; hit rate 0.21% among 390,000; note: potency is the fitted concentration of half-maximal effect
Target sequence (Q92830 whole entry, looked up): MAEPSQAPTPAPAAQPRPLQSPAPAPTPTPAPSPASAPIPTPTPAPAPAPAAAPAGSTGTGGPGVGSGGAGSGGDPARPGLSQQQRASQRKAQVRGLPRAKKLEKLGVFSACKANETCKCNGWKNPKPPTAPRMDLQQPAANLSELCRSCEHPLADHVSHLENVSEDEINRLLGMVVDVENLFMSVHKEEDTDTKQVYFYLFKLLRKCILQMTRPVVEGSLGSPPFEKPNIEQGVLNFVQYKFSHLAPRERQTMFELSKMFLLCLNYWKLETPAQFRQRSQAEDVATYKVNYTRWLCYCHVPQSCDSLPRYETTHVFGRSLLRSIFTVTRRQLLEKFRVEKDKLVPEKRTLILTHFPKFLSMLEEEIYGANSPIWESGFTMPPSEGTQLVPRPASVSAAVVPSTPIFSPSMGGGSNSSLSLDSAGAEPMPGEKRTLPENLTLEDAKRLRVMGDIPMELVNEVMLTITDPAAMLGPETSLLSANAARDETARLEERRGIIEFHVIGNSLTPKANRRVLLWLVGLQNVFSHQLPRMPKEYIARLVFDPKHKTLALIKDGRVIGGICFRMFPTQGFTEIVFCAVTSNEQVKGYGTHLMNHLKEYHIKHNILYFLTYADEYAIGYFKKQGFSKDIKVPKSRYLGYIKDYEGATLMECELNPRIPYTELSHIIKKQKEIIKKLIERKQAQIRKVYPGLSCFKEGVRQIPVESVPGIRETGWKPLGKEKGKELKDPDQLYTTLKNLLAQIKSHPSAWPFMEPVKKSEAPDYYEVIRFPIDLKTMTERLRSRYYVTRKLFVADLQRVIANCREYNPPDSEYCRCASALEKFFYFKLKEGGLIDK
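qHTS, 1536-well. 20nM enzyme, pH 7.5 HEPES/EDTA/Tween-20 buffer; 15 min compound preinc., RT. Start: 75uM H3(1-25), 70uM AcCoA, 50uM ThioGlo1. Read Ex340/Em540 at t=0 (autofluorescence flag) and t=20 min.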
* marks the source's active call; other numbers are inactive results; ? = inconclusive; . = not tested or not shown. This is a sample that favours compounds with a hit; in the whole collection about 3.1% have one here. Unless noted, calls come from the whole dose curve; as a rule, active = well fitted curve in the direction sought with a large enough effect; inconclusive = small, poorly fitted or top-dose-only effect, or another doubt; inactive = no such curve, though single readings can be large; an effect the other way counts as inactive or inconclusive. Unless noted, % is set by controls: 0 for no effect and ±100 for the full control effect.

SMILES	GLS inh	PI4K2A inh	PLK1 PBD block	VDR inhibitor	KAT2A inh
C=CCSC1=C(C#N)C(c2ccccc2Cl)CC(=O)N1 (centres undefined)	13%	-2	?	?	-27%
Cc1c(C(=O)N(C)CCC#N)oc2ccc(S(=O)(=O)N3CC(C)CC(C)C3)cc12 (centres undefined)	27%	10	19µM*	?	-4%
COc1ccccc1CN(C)CC(=O)Nc1cccc2ccccc12	0%	-2	6%	3%	1%
CC(C)c1ccc(/C=C/C2=NNC(=O)CC2)cc1	0%	-5	9.5µM*	?	-16%
CCOc1ccc(C(=O)/C=C/c2ccc(OC)c(OC)c2)cc1	-12%	-3	-1%	-25%	-15%
O=C1CSC(=Nc2ccc(Cl)cc2)N1Cc1ccco1	-1%	-8	-4%	-15%	-4%
Nc1nnnn1/N=C/c1cc(Cl)cc(Cl)c1O	10%	-2	12µM*	-19%	-21%
O=C(O)Cc1cccc(=O)c(O)c1C(=O)O	2.2µM*	-4	?	11%	.
COc1ccc(C)cc1NC(=O)C(=O)NCCc1csc(-c2ccc(C)cc2)n1	-5%	-2	.	0%	-6%
CC(=O)NC1C(O)O[C@H](C(=O)O)[C@@H](O)[C@@H]1O (some centres undefined)	.	.	.	1%	-22%
O=C(O)C1CSC(c2ccc3c(c2)OCO3)N1 (centres undefined)	0%	-20	11µM*	?	2%
COc1ccc(C2CC(=O)N3CN(c4ccccc4F)CSC3=C2C#N)cc1OC (centres undefined)	8%	-3	30µM*	32µM*	22µM*
C#C[C@@]1(OC(C)=O)CC[C@H]2[C@@H]3CCC4=CC(=O)CC[C@@H]4[C@H]3CC[C@@]21C	0%	.	.	.	.
O=[N+]([O-])c1cnc(Sc2ccncn2)s1	26%	-14	0.67µM*	22µM*	-11%
CCOC(=O)c1cnc(Cc2ccccc2)[nH]c1=O	0%	4	-6%	9%	-4%
Nc1ccn([C@@H]2O[C@H](CO)[C@@H](O)C2(F)F)c(=O)n1	.	-1	.	.	.
O=C(/C=C/c1ccc(Cl)cc1Cl)Nc1cccc(S(=O)(=O)NC2=NCCC2)c1	-16%	1	17µM*	?	-18%
CCc1ccc(-c2nc(CS(=O)CC(=O)NCCCN3CCC(C)CC3)c(C)o2)cc1 (centres undefined)	4%	-4	27µM*	-9%	-6%
CCCc1c(C)[nH]c2ccc(C(=O)O)cc2c1=S	7.1µM*	-14	13µM*	-27%	2%
COc1ccc(OC)c(C2=NS(=O)(=O)N(C)C(C(=O)Nc3ccc(F)cc3F)=C2)c1	4%	-2	30µM*	?	-9%
CC(C)C(NC(=O)c1ccccc1F)C(=O)NCc1ccccc1 (centres undefined)	1%	-17	27µM*	?	-3%
COCCNc1nc(-c2ccc(C(=O)N(C)C)cc2)nc2ccccc12	.	.	.	23%	-15%
NNC(=O)CN1C(c2cccc(Cl)c2)=Nc2ccc(Br)cc2C1c1ccccc1 (centres undefined)	-3%	0	-14%	10%	-9%
CSc1ccccc1OCc1cc(C(=O)N(C)Cc2nonc2C)no1	3%	-5	-4%	-4%	-1%
CC(=O)Nc1ccc(SC[C@H](Cc2ccccc2)N2CCN(CCc3ccccc3)CCC2=O)cc1	1%	0	12µM*	?	-4%
SMILES	GLS inh	PI4K2A inh	PLK1 PBD block	VDR inhibitor	KAT2A inh
Cc1sc2c(c1C)c(=O)n(-c1cccc(C(F)(F)F)c1)c(=O)n2Cc1ccccc1C#N	-5%	1	.	0%	-9%
O=C([C@@H]1C[C@H]1c1ccccc1)N1CC[C@H]2[C@H](CCCN2Cc2ccc(F)cc2)C1	.	3	.	.	.
Fc1ccc(-c2csc3ncnc(Cl)c23)cc1	4%	-2	21µM*	?	-1%
COc1ccc(/C=C/c2nc3ccccc3n2C)cc1	-14%	-88*	-7%	5%	-14%
Cc1ccc(NC(=O)COC(=O)C2CC2(Cl)Cl)cc1C (centres undefined)	3%	0	27µM*	1%	-10%
Cc1c(CC(=O)N[C@H](C(=O)O)C(C)C)c(=O)oc2cc3c(cc12)CCC(C)(C)O3	-7%	2	21µM*	?	-1%
COC(=O)c1ccc(-c2nc(O)c(C)s2)cc1	-15%	-15	7.5µM*	79µM*	20%
Cc1ccc(Nc2nnc(-c3ccc4c(c3)OCO4)o2)c(C)c1	-16%	-3	21µM*	?	18%
CCS(=O)(=O)N1CCC(C(=O)Oc2ccc(Br)cc2)CC1	4%	-2	-26%	-11%	-4%
CCCCCCCCCCOc1cc(OCCCCCCCCCC)cc(N(CC(=O)O)CC(=O)O)c1	.	.	.	50µM*	?
Cc1ccc(C(=O)NC(=S)NNC(=O)COc2ccc([N+](=O)[O-])cc2)cc1	-5%	-1	?	-17%	-10%
CCOC(=O)c1sc(NC(=S)NC(=O)CC(C)C)cc1C	32%	5	27µM*	-30%	-12%
Cc1occc1C(=O)Nc1cccc([N+](=O)[O-])c1	-3%	0	-19%	22µM*	-2%
CCOC(=O)c1ccccc1NC(=O)c1cn(CC)c2nc(C)ccc2c1=O	6%	-1	27µM*	?	3%
COc1ccc(-c2cn(-c3ccc(C)cc3)c(S(=O)(=O)CC(=O)Nc3ccccc3)n2)cc1	-1%	5	.	7%	-11%
NC(=S)C1COc2ccccc2O1 (centres undefined)	-14%	0	?	4%	-3%
COc1nc(NCCO)nc(Nc2ccccc2F)n1	45%	2	27µM*	3%	-1%
CCn1c(=O)n2n(c1=O)[C@]1(C=C(C)C2)CN(Cc2ccc(OC)cc2OC)C(NC(=O)c2ccccc2)=N1	.	-4	.	.	.
CCCCNC(=O)c1ccccc1C(=O)NCCCC	?	-3	5.3µM*	?	2%
Cc1cccc(OCc2ccc(-c3nc(C#N)c(NCCN(C)C)o3)o2)c1	7%	-1	.	-6%	-4%
C[C@@H]1CC=C[C@H]2[C@H]1C(=O)N(Cc1ccccc1)[C@H]2c1ccc2ccccc2c1Br	1%	8	24µM*	-30%	0%
COc1ccc(NC(=O)CSc2nnc(-c3n[nH]c4c3CCC4)n2N)cc1OC	.	2	.	.	.
Cc1noc(C)c1-c1nc(NCc2ccccc2)c2ccccc2n1	.	.	.	35µM*	25µM*
O=C(NC1CCCCC1)c1sc(=S)n2c1[nH]c(=O)c1ccccc12	-10%	2	24µM*	?	-7%
Cc1ccc(/C=N/n2cnc3sc4c(c3c2=O)CCCC4)o1	-2%	-1	-15%	-5%	0%

Screening data from PubChem.
